# Where “and” joins values, the source holds several entries; their conditions need not be identical. Identical values can stand only once. Some structures have more than one record in an assay (separate samples or runs), and their calls can disagree. Calls of active or inactive are those of the source. Rule for the calls: active = hit-call score of the fitted dose curve at least 0.9, where 1 is the maximum; inactive = score below 0.9.
# Assays:
# [1] = read-out: Collagen IV, COL4A1 (gene 1282); test: BSK_MyoF_CollagenIV: BioMAP Diversity Plus: MyoF Assay for Collagen IV Biomarker Activity (AID 2284247); details: primary human lung fibroblasts
# How it was run: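 Primary human lung fibroblasts (MyoF system) dosed 24 h; Collagen IV measured by ELISA. Activity fitted in positive direction against DMSO; cytotoxicity tracked by SRB total-protein staining in parallel cultures.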
# [2] = read-out: Monokine induced gamma interferon (MIG), CXCL9 (gene 4283); test: BSK_KF3CT_MIG: BioMAP Diversity Plus: KF3CT Assay for Monokine induced gamma interferon (MIG) Biomarker Activity (AID 2284248); details: primary human keratinocytes with fibroblasts
# How it was run: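 The assay uses a co-culture of human keratinocytes and foreskin fibroblasts. Measurement occurs 24 hours after dosing, with MIG detected by ELISA and the DMSO control as baseline.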
# [3] = read-out: Vascular cell adhesion molecule 1 (VCAM1), VCAM1 (gene 7412); test: BSK_BF4T_VCAM1: BioMAP Diversity Plus: BF4T Assay for Vascular cell adhesion molecule 1 (VCAM1) Biomarker Activity (AID 2284249); details: primary human bronchial epithelial cells with fibroblasts
# How it was run: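 Human bronchial epithelial cell and dermal fibroblast co-culture exposed 24 h. VCAM-1 measured by ELISA; parallel SRB total-protein staining for cytotoxicity. Fitted in positive direction relative to DMSO.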
# [4] = read-out: Collagen I, COL1A1 (gene 1277); test: BSK_hDFCGF_CollagenI: BioMAP Diversity Plus: hDFCGF Assay for Collagen I Biomarker Activity (AID 2284250); details: primary human foreskin fibroblasts
# How it was run: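 Primary human foreskin fibroblasts exposed to chemical for 24 h; Collagen I levels measured by ELISA. Cytotoxicity checked by SRB total-protein staining in parallel cultures.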
# [5] = read-out: Interferon-inducible T-cell alpha chemoattractant (ITAC), CXCL11 (gene 6373); test: BSK_hDFCGF_ITAC: BioMAP Diversity Plus: hDFCGF Assay for Interferon-inducible T-cell alpha chemoattractant (ITAC) Biomarker Activity (AID 2284251); details: primary human foreskin fibroblasts
# How it was run: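 Primary human foreskin fibroblasts (hDFCGF system) treated for 24 h; I-TAC quantified by ELISA. Gain-direction fitting versus DMSO; parallel SRB staining of total protein flagged overt cytotoxicity.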
# [6] = read-out: Plasminogen activator inhibitor-1 (PAI1), SERPINE1 (gene 5054); test: BSK_KF3CT_PAI1: BioMAP Diversity Plus: KF3CT Assay for Plasminogen activator inhibitor-1 (PAI1) Biomarker Activity (AID 2284252); details: primary human keratinocytes with fibroblasts
# How it was run: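 Human keratinocyte/foreskin fibroblast co-culture dosed for 24 h; PAI-1 measured by ELISA, fitted in positive direction against DMSO baseline. Parallel SRB total-protein staining (0.1% SRB, 560 nm) assesses overt cytotoxicity.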
# [7] = read-out: Monocyte Chemoattractant Protein-1 (MCP1), CCL2 (gene 6347); test: BSK_IMphg_MCP1: BioMAP Diversity Plus: IMphg Assay for Monocyte Chemoattractant Protein-1 (MCP1) Biomarker Activity (AID 2284253); details: primary human endothelial cells with macrophages
# How it was run: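 Human venular endothelial cells co-cultured with macrophages; MCP-1 measured by ELISA 24 hours post-dose and fitted against DMSO. Cytotoxicity monitored by SRB total-protein staining in parallel cultures.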
# [8] = read-out: Interleukin-8 (IL8), CXCL8 (gene 3576); test: BSK_KF3CT_IL8: BioMAP Diversity Plus: KF3CT Assay for Interleukin-8 (IL8) Biomarker Activity (AID 2284254); details: primary human keratinocytes with fibroblasts
# How it was run: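 ELISA detection of IL-8 from a human skin co-culture, keratinocytes with foreskin fibroblasts, at 24 h following chemical exposure, with gain of signal scored against DMSO controls.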
# [9] = read-out: Macrophage Inflammatory Protein-1 Alpha (MIP1a), CCL3 (gene 6348); test: BSK_IMphg_MIP1a: BioMAP Diversity Plus: IMphg Assay for Macrophage Inflammatory Protein-1 Alpha (MIP1a) Biomarker Activity (AID 2284255); details: primary human endothelial cells with macrophages
# How it was run: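 Co-culture of human venular endothelial cells and macrophages exposed to compounds for 24 h; MIP-1a measured by ELISA relative to DMSO. Cytotoxicity assessed in parallel cultures by sulforhodamine B total-protein staining at 560 nm.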
# [10] = read-out: Plasminogen activator inhibitor-1 (PAI1), SERPINE1 (gene 5054); test: BSK_MyoF_PAI1: BioMAP Diversity Plus: MyoF Assay for Plasminogen activator inhibitor-1 (PAI1) Biomarker Activity (AID 2284256); details: primary human lung fibroblasts;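 note: PAI-1 read 24 h after compound addition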
# How it was run: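 Activity reflects increased PAI-1, determined by ELISA and compared with DMSO, in human lung fibroblasts treated for 24 h.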
# CD69, CD69 (gene 969) = test: BSK_IMphg_CD69: BioMAP Diversity Plus: IMphg Assay for CD69 Biomarker Activity (AID 2284257); details: primary human endothelial cells with macrophages
# How it was run: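 Human venular endothelial cells co-cultured with macrophages; CD69 quantified by ELISA 24 h after compound addition. Activity fitted in the positive direction relative to DMSO baseline; cytotoxicity tracked in parallel cultures via SRB total-protein staining.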
# [11] = read-out: Eotaxin 3, CCL26 (gene 10344); test: BSK_BF4T_Eotaxin3: BioMAP Diversity Plus: BF4T Assay for Eotaxin 3 Biomarker Activity (AID 2284258); details: primary human bronchial epithelial cells with fibroblasts
# How it was run: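 Co-culture of human bronchial epithelial cells and dermal fibroblasts, exposed to chemicals for 24 h versus DMSO. Eotaxin-3 quantified by ELISA; cytotoxicity checked in parallel cultures by sulforhodamine B total-protein staining.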
# [12] = read-out: Monocyte Chemoattractant Protein-1 (MCP1), CCL2 (gene 6347); test: BSK_BF4T_MCP1: BioMAP Diversity Plus: BF4T Assay for Monocyte Chemoattractant Protein-1 (MCP1) Biomarker Activity (AID 2284259); details: primary human bronchial epithelial cells with fibroblasts
# How it was run: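 Co-culture of bronchial epithelial cells and dermal fibroblasts dosed with chemical; MCP-1 measured by ELISA 24 h later. Activity fitted in positive direction versus DMSO; cytotoxicity checked by SRB staining in parallel cultures.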
# [13] = read-out: Intercellular Adhesion Molecule 1 (ICAM1), ICAM1 (gene 3383); test: BSK_BF4T_ICAM1: BioMAP Diversity Plus: BF4T Assay for Intercellular Adhesion Molecule 1 (ICAM1) Biomarker Activity (AID 2284260); details: primary human bronchial epithelial cells with fibroblasts
# How it was run: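 Co-culture of human bronchial epithelial cells and dermal fibroblasts exposed 24 h to chemical; cell-surface ICAM-1 quantified by ELISA. Parallel SRB total-protein staining assessed cytotoxicity; activity fitted relative to DMSO.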
# [14] = read-out: Interleukin-8 (IL8), CXCL8 (gene 3576); test: BSK_MyoF_IL8: BioMAP Diversity Plus: MyoF Assay for Interleukin-8 (IL8) Biomarker Activity (AID 2284261); details: primary human lung fibroblasts
# How it was run: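 In this multiplexed primary-cell system, fibroblasts from human lung are treated with chemicals, and IL-8 is detected by ELISA at 24 h, with DMSO serving as the negative reference.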
# CD90, THY1 (gene 7070) = test: BSK_BF4T_CD90: BioMAP Diversity Plus: BF4T Assay for CD90 Biomarker Activity (AID 2284262); details: primary human bronchial epithelial cells with fibroblasts
# How it was run: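 Co-culture of human bronchial epithelial cells and dermal fibroblasts, 24 h compound exposure. Cell-surface CD90 measured by ELISA relative to DMSO; parallel SRB total-protein staining for cytotoxicity.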
# [15] = read-out: Interleukin-8 (IL8), CXCL8 (gene 3576); test: BSK_BF4T_IL8: BioMAP Diversity Plus: BF4T Assay for Interleukin-8 (IL8) Biomarker Activity (AID 2284263); details: primary human bronchial epithelial cells with fibroblasts
# How it was run: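 Human bronchial epithelial cells with dermal fibroblasts co-culture; IL-8 measured by ELISA 24 hours after dosing, fitted vs DMSO. Cytotoxicity tracked in parallel cultures by SRB total-protein staining.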
# [16] = read-out: Interleukin-1 alpha (IL1a), IL1A (gene 3552); test: BSK_BF4T_IL1a: BioMAP Diversity Plus: BF4T Assay for Interleukin-1 alpha (IL1a) Biomarker Activity (AID 2284264); details: primary human bronchial epithelial cells with fibroblasts
# How it was run: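 Human bronchial epithelial cells co-cultured with dermal fibroblasts, dosed and read at 24 h. Secreted/surface IL-1α quantified by ELISA; gain-of-signal fitted relative to DMSO baseline. Parallel SRB total-protein staining tracked cytotoxicity.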
# Decorin, DCN (gene 1634) = test: BSK_MyoF_Decorin: BioMAP Diversity Plus: MyoF Assay for Decorin Biomarker Activity (AID 2284265); details: primary human lung fibroblasts
# How it was run: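 Lung fibroblast cultures, 24 h chemical exposure. Decorin by ELISA, positive fitting direction, DMSO baseline.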
# KRT18 (gene 3875) = test: BSK_BF4T_Keratin818: BioMAP Diversity Plus: BF4T Assay for Keratin 818 Biomarker Activity (AID 2284266); details: primary human bronchial epithelial cells with fibroblasts
# How it was run: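 Co-culture of human bronchial epithelial cells and dermal fibroblasts, chemical exposure 24 h. Keratin 8/18 measured by ELISA; positive-direction fit vs DMSO. SRB total protein run in parallel cultures for cytotoxicity.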
smiles,measurement,setting,value
Cn1cnc([N+](=O)[O-])c1Sc1ncnc2nc[nH]c12,outcome,[1],inactive
same,outcome,[2],inactive
same,AC50,[3],12.6 µM (active)
same,outcome,[3],inactive
same,outcome,[4],inactive
same,AC50,[5],3.66 µM (active) and 12.6 µM (active)
same,outcome,[6],inactive
same,outcome,[7],inactive
same,outcome,[8],inactive
same,AC50,[9],12.2 µM (active)
same,outcome,[9],inactive
same,outcome,[10],inactive
same,outcome,"CD69, CD69 (gene 969)",inactive
same,outcome,[11],inactive
same,outcome,[12],inactive
same,outcome,[13],inactive
same,outcome,[14],inactive
same,outcome,"CD90, THY1 (gene 7070)",inactive
same,outcome,[15],inactive
same,outcome,[16],inactive
same,outcome,"Decorin, DCN (gene 1634)",inactive
same,outcome,KRT18 (gene 3875),inactive

# Reference: PubChem BioAssay (EPA / NIEHS)
